Assay results as given in the supplement of paper PMC6658780.
Counter-ions that a name gives are not always drawn. ± gives the standard deviation of the averaged measurements.

What follows are compounds tested on Escherichia coli ATCC BAA-2469 (assay: percent growth inhibition of drug alone vs DMSO control; higher = more growth inhibition). Conditions: antibiotic (0.125x MIC): none (0.1% DMSO); 7 µM.
Method: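 Prestwick drugs tested at 20 uM and 7 uM with an antibiotic at 0.125x MIC (16 mg/L when MIC >128 mg/L) against E. coli ATCC BAA-2469 (NDM-1) in CAMHB, 384-well plates, duplicate runs. Percent growth inhibition was computed from OD600 (24 h minus 0 h) relative to DMSO wells. Drug + DMSO-only wells are also given. […]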

SMILES	percent growth inhibition of drug alone
CN1[C@@H]2CC[C@H]1C[C@@H](OC(=O)C(CO)c1ccccc1)C2 (some centres not stated) [Atropine sulfate monohydrate]	1.11 ± 0.46%
O=C([O-])c1ccccc1-c1c2cc(Br)c(=O)cc-2oc2[c]([Hg+])c([O-])c(Br)cc12.[Na+].[Na+].[OH-] [Merbromin]	0.201 ± 1.7%
Oc1cc(Cl)ccc1Oc1ccc(Cl)cc1Cl [Triclosan]	103 ± 3.2%
O=C(CCCN1CCC2(CC1)C(=O)NCN2c1ccccc1)c1ccc(F)cc1 [Spiperone]	3 ± 1.4%
NCC1(CC(=O)O)CCCCC1 [Gabapentin]	-0.379 ± 0.84%
C[C@]12CC[C@H](O)C[C@@H]1CC[C@@H]1[C@@H]2CC[C@]2(C)C(=O)CC[C@@H]12 [Epiandrosterone]	-0.756 ± 0.88%

Same assay, conditions: antibiotic (0.125x MIC): none (0.1% DMSO); 20 µM

SMILES	percent growth inhibition of drug alone
CN1[C@@H]2CC[C@H]1C[C@@H](OC(=O)C(CO)c1ccccc1)C2 (some centres not stated) [Atropine sulfate monohydrate]	-0.0722 ± 0.38%
O=C([O-])c1ccccc1-c1c2cc(Br)c(=O)cc-2oc2[c]([Hg+])c([O-])c(Br)cc12.[Na+].[Na+].[OH-] [Merbromin]	38.2 ± 18%
Oc1cc(Cl)ccc1Oc1ccc(Cl)cc1Cl [Triclosan]	107 ± 2.6%
O=C(CCCN1CCC2(CC1)C(=O)NCN2c1ccccc1)c1ccc(F)cc1 [Spiperone]	2.07 ± 2.2%
NCC1(CC(=O)O)CCCCC1 [Gabapentin]	-1.41 ± 0.8%
C[C@]12CC[C@H](O)C[C@@H]1CC[C@@H]1[C@@H]2CC[C@]2(C)C(=O)CC[C@@H]12 [Epiandrosterone]	1.48 ± 2.3%
